Drawing on PubChem BioAssay AID1578 (Sanford-Burnham Center for Chemical Genomics, 2009), this text covers inhibition for 62 molecules.

The structures appear in SMILES notation. Among all 290,000 compounds or so, about 3,000 (1%) were called active. The full list was thinned out, with actives kept by preference. Unmarked numbers belong to inactive results. Cut-off read from the data, not from the text of the source: active = inhibition mostly above about 36% (no sharp cut-off); inactive = mostly below about 34%.

The experiment is described as follows: inhibition of NOD1-driven NF-kB reporter – cell-based, luminescence, uHTS, primary screen (AID 1578).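 Note: HEK-293T reporter cells stimulated with the NOD1 agonist gamma-tri-DAP.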 To be noted: NOD1-driven NF-kB luciferase reporter cells, at 4 µM, stronger effect = higher value. (In general: Reporter assays use an easily measured gene product as a stand-in for the process of interest.)
As a reminder, the inhibition is the relative decrease from the control value, in per cent. In the case of `CCOC(=O)C1CCN(C(=O)COC(=O)COc2ccc(Cl)cc2)CC1`, the inhibition was -16%.
With `COCCNC(=S)Nc1ccccc1Cc1ccccc1` the figure was 45.2% (active).
The figure for `COc1ccccc1/C=C/C(=O)c1ccccc1` is -6.9%; for `Cc1ccc(C(=O)CSc2nnc(-c3ccccc3N)n2C)cc1C` it is -30.8%.
With `COc1cccc(N=Nc2ccc3ccccc3c2O)c1` the figure was -81.3%.
Consider `CC(Oc1ccc(Cl)cc1Cl)C(=O)NC(=S)N1CCc2ccccc21` (configuration not stated), for which the inhibition is 102% (active).
The figure for `C=CCn1cnc2c(nnn2-c2ccc(C)c(C)c2)c1=O` is -34.3%; for `CCSc1nsc(NC(=O)Nc2ccc(F)cc2F)n1` it is 26%; for `COc1ccc(-n2c(C)cc(C(=O)CCl)c2C)cc1` it is 39.1%.
The figure for `CN1CCN(C(=O)N2CCNC2=O)CC1` is -22%; for `Cc1cc(C(=O)CSc2nnc3ccccn23)c(C)n1-c1ccccc1` it is 82% (active); for `CC(C)c1cccc(C(C)C)c1NC(=O)CN1CCCC1` it is -21.2%.
With `COc1ccc(NC(=O)C(NC(=O)c2ccc(=O)[nH]c2)c2ccccc2)cc1` (configuration not stated) the figure was -7.3%; with `Cc1ccc(OCC(=O)NC(C)c2ccc(Cl)c(Cl)c2)c([N+](=O)[O-])n1` (configuration not stated), -30.1%.
With `Cc1ccc(OS(=O)(=O)c2c(C)nn(C)c2Cl)c(C)c1`, the inhibition is -19.4%.
With `O=C(c1ccco1)N1CCN(c2nc(C3CC3)nc3c2nnn3Cc2ccccc2Cl)CC1` the figure was 44.4% (active).
For `COc1ccc(-c2nnn(CC(=O)c3ccccc3)n2)cc1OC`, the inhibition was -8.9%.
As for `N=C(N)N=Nc1c(O)[nH]c2ccc(Br)cc12`, the inhibition was -31.8%.
With `O=C1NN(c2ccccc2)C(=O)/C1=C\c1cccn1-c1ccc(Cl)c([N+](=O)[O-])c1` the figure was 86.9% (active); with `CN(CC1CCN(CCc2cccc(C(F)(F)F)c2)CC1)C(=O)c1ccc(F)cc1`, 18.5%; with `O=C(N/N=C/C(Cl)=C/c1ccc([N+](=O)[O-])cc1)C(=O)Nc1cccc(C(=O)O)c1`, -14.1%.
With `CCOC(=O)N1CCC(NC(=S)Nc2ccc3nc(N4CCN(CC)CC4)cc(C)c3c2)CC1` the figure was 48.8% (active); with `Cc1ccc(NC(=O)Nc2nnc(CSCCOc3ccc(Cl)cc3)s2)cc1`, -1.1%.
In the case of `CCN(CC)C(=O)Cn1cc(C(=O)C(=O)N2CCN(C)CC2)c2ccccc21`, the inhibition was -22.7%.
`Cc1ccc(C(=O)COC(=O)CCC(=O)Nc2cc(Cl)ccc2Cl)cc1[N+](=O)[O-]`: the inhibition is 7.9%.
As for `COc1cccc(OCc2cc(C(=O)NCc3ccccn3)no2)c1`, the inhibition was -60.1%.
For `CCN1C(=O)/C(=C/N(C)c2ccccc2)OC1=S`, the inhibition is -15.3%.
`O=S(=O)(CCSc1nc2ccccc2s1)c1nc2ccccc2s1`: the inhibition was 99% (active).
As to `CCN(CC)CC(=O)c1c[nH]c2ccc(C)cc12`, the inhibition was -11.4%.
In the case of `O=S(=O)(NCc1ccc2c(c1)OCO2)c1c(F)cc(F)cc1Br`, the inhibition was -29.4%.
With `Cc1ccc(NC(=O)c2sc3ccccc3c2Cl)nc1` the figure was -21.7%.
As for `O=C(CCl)N(Cc1cccc([N+](=O)[O-])c1)c1cccc(Cl)c1`, the inhibition was 101% (active).
With `Cc1cc2cc(C)c(NCCNC(=O)c3ccccc3Cl)nc2cc1C` the figure was -21.1%; with `N=C1C(c2nc3ccccc3s2)=C(O)CN1NC(=O)c1ccccc1[N+](=O)[O-]`, -23%; with `CCCCN(Cc1ccccc1)c1ncnc2nc[nH]c12`, -41%.
The figure for `O=CNCc1nc2ccccc2n1CCc1ccccc1` is 66% (active); for `Cc1cc(O)c(C(=O)/C=C/c2ccc(Cl)cc2)c(=O)o1` it is 46.1% (active); for `COc1ccc(C(=O)N/N=C/c2ccc(OC)c(COc3ccccc3)c2)cc1` it is 3.5%.
The figure for `O=C(NCCc1ccco1)C(=O)NCC1OCCCN1S(=O)(=O)c1ccc(F)cc1` (configuration not stated) is 10.4%; for `CCOC(=O)N1CCN(C(=O)c2ccc(Cn3c(=S)[nH]c4cc(OCC)c(OCC)cc4c3=O)cc2)CC1` it is 19.9%.
With `C/C(=N/NC(=O)c1nnn(-c2nonc2N)c1-c1ccccc1)c1ccncc1`, the inhibition is -26.6%.
With `COc1cccc(CN(C)C(=O)CNC(=O)c2ccc3c(c2)OCO3)c1OC` the figure was -8.5%; with `CC(C)C(NS(=O)(=O)c1ccccc1)C(=O)OCc1cc([N+](=O)[O-])cc2c1OCOC2` (configuration not stated), -12.4%.
The figure for `O=C(c1ccccc1)N1CCC(c2nc(-c3ccc(S(=O)(=O)N4CCOCC4)cc3)no2)CC1` is 18.2%; for `Cc1ccc(C(C(=O)NC2CCCC2)N(C(=O)Cc2cccs2)c2ccc3c(c2)OCCO3)cc1` (configuration not stated) it is -7.5%.
The figure for `CCCc1nnc(NC(=O)C23CC4CC(CC(C4)C2)C3)s1` is 0.1%; for `COc1cc(/C=N/NC(=O)c2ccc(CSc3nc4ccccc4[nH]3)cc2)ccc1O` it is -22.3%; for `CCOC(=O)c1nn(-c2ccc3c(c2)CCN3C(C)=O)cc1O` it is -27.8%.
Turning to `CCCOc1ccc(/C=N/Nc2ccccc2[N+](=O)[O-])c(O)c1`, the inhibition is 55.7%.
The figure for `Cc1c(NC(=O)CC(=O)Nc2c(C)n(C)n(-c3ccccc3)c2=O)c(=O)n(-c2ccccc2)n1C` is 14.4%; for `CCCCCCCN(C(=O)CCl)c1ccccc1C` it is 27.2%.
`CSc1cccc(NS(=O)(=O)c2ccccc2)c1`: the inhibition is -20.4%.
With `Cc1ccc(N=Nc2[nH]c3ccccc3c2O)cc1` the figure was -16%.
Consider `CCC(=O)NC(c1cccs1)c1cc(Cl)c2cccnc2c1O` (configuration not stated), for which the inhibition is 32.2%.
Regarding `CCOC(=O)C1=C(C)N=c2s/c(=C/c3ccccc3)c(=O)n2C1c1ccc(OC)c(OC)c1` (configuration not stated), the inhibition was -27.7%.
For the molecule `CCC(=O)Nc1cc2nn(-c3ccc(OC)cc3)nc2cc1C`, the inhibition was -20%.
The figure for `COc1ccc2c(c1)C(C)=CC(C)(C)N2S(=O)(=O)c1ccc(NC(C)=O)cc1` is 31.4%; for `COCC(=O)OC/C(O)=C(\C#N)c1nc2ccccc2[nH]1` it is 66.5% (active).
Consider `COc1ccccc1Nc1nc(-c2c(C)nc3ncccn23)cs1`, for which the inhibition is 61.6% (active).
The figure for `CCOc1ccccc1C(=O)N(Cc1sccc1C)C1CCS(=O)(=O)C1` (configuration not stated) is -17.4%; for `O=C(NCc1nnc(SCC(=O)N2CCCc3ccccc32)o1)c1ccco1` it is -0.1%; for `COc1cccc(-c2nc(CS(=O)CC(=O)NCc3ccccc3)c(C)o2)c1` (configuration not stated) it is -4.3%.
